# Experimental data from ChEMBL document CHEMBL3988442, “University of Dundee, Small-Polar-MMV Screening Library” (2021).
# Out of some 69,000 compounds screened, about 420 (0.61%) showed an effect of 50% or more. The full list was thinned out, with strong results kept by preference.
# Target: T1, Histidine--tRNA ligase (Leishmania infantum) (UniProt A4I591)
# T1 sequence (whole entry): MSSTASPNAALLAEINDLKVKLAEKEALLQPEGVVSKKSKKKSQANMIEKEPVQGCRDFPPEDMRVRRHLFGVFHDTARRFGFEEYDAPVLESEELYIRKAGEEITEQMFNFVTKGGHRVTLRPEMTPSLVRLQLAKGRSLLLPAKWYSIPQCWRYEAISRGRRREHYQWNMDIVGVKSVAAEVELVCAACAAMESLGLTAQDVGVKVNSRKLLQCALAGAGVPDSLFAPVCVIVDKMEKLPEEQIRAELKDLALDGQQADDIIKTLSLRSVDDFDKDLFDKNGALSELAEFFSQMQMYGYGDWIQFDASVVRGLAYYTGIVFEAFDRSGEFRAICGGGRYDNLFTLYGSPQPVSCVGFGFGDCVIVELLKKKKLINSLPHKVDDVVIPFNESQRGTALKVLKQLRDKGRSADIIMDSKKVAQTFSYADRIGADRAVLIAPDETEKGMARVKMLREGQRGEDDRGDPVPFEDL
# Assay: Leishmania infantum Histidine tRNA synthetase (LdHisRS)
# Type: functional
# Set-up: scale not given: in the data most compounds retested in dose-response had high values
# Conditions: 30 µM
row,Compound,Percent Effect [%]
1,Cn1cccc(NC(=O)COc2ccc(Br)cc2)c1=O,26.1
2,Cc1nnc(NCC2(c3ccccc3)CC2)c(C#N)c1C,9.62
3,O=C(c1ccsc1)N1C[C@@H]2CCN(C(=O)c3cccc(F)c3)[C@@H]2C1,11.7
4,CC(C)NC(=O)[C@@]12CCO[C@@H]1CCN(Cc1ccco1)C2,15.1
5,Cc1nc(N)cc(N2CCCC(COc3cccc(F)c3)C2)n1 (stereo not given),24.1
6,Cc1ccc(-n2nc(C)c3c2NC(=O)CC3c2cnc(N)s2)cc1 (stereo not given),17.3
7,CCOCC(=O)Nc1cc(C)cnc1OC,9.52
8,O=C(c1ccnnc1)N1C[C@@H](OCc2cccnc2)[C@H]2OCCC[C@H]21,22.9
9,Cc1cnccc1N1CCCN(C(=O)CCCn2ccnc2C)CC1,12.9
10,Cc1nc(O)cc(CCNC(=O)CC[C@@H]2CCCN3CCCC[C@H]23)n1,5.38
11,NC(=O)C1=NC2=NS(=O)(=O)c3ccccc3N2N1Cc1ccc(Br)cc1,59.7
12,O=S(=O)(CCCn1cncn1)Cc1ccc(F)cc1Cl,109
13,CC(C)(C)NC[C@@H]1CCC[C@@H]2CN(Cc3csnn3)C[C@@H]21,17.1
14,COCCN1CC[C@@H]2O[C@@H](COCC(=O)N3CCCC3)CC[C@@H]21,17.1
15,O=C(O)c1ccccc1C1CCN(C2CCN(c3ccccc3)CC2)C1 (stereo not given),22.7
16,O=C(Cc1ccco1)N1C[C@H]2CCC[C@@]2(COc2cccnc2)C1,24
17,CC(=O)N1CCO[C@@H]2CN(S(=O)(=O)c3ccc(F)cc3)CC[C@@H]2C1,17
18,CCCC(O)CNc1cncc(Br)c1 (stereo not given),95.9
19,COC(=O)C1CCN(c2cc(C)nc(-c3ccncc3)n2)CC1,37.6
20,Cc1nc([C@@H]2C[C@@H]3CCN(C(=O)Cc4cccc(F)c4)C[C@H]3O2)no1,9.09
21,CN(C)CCN1CCO[C@@H]2CCN(C(=O)c3cccn3C)CC[C@H]21,52.8
22,Cc1noc(C)c1CNc1cccc(C(=O)N2CCCC(O)C2)c1 (stereo not given),27.4
23,CN(C)CCNC(=O)C1Cc2nc(-c3ccsc3)sc2N1CC1CC1 (stereo not given),22.2
24,Cc1ccoc1C(=O)N1CCO[C@H]2[C@H](OCC3CCOCC3)CC[C@@H]21,7.55
25,CC(C)c1cc(NC(=O)CN2CCc3nn(C)c(=O)cc3C2)on1,78.8
26,Cc1nc(C(=O)N2CCN(C(=O)C3CCC3)[C@@H]3CS(=O)(=O)C[C@@H]32)cs1,2.67
27,COc1cccn(Cc2nnc(-c3cccc(F)c3)o2)c1=O,91.8

row,Compound,Percent Effect [%]
1,NC(=O)Cn1cc(NC(=O)N2CCC(c3ccccc3)CC2)cn1,16.5
2,COc1ccc(C(C)=O)cc1CN1CCn2cccc2C1C (stereo not given),52.7
3,CCC1=NN2C(=N)/C(=C\c3cccn3-c3ccc(Br)cc3)C(=O)N=C2S1,11
4,c1cncc(NCCNC2CSCCSC2)c1,74.3
5,CCOc1ccc(C(=O)N(CCOC)Cc2c(C)nn(CC)c2C)o1,63.3
6,COCCOc1ncccc1C(=O)N1CCCCC1c1nccs1 (stereo not given),14.9
7,CN1CCCCC12CCN(c1nncs1)CC2,6.2
8,Cc1cccc(CN2C[C@@H]3CN(C(=O)NC(C)C)C[C@@H]3C2=O)c1,12.3
9,O=C(C1CCOCC1)N1CCO[C@H]2[C@H](Oc3cccnc3)CC[C@@H]21,9.68
10,CN(C)CCO[C@H]1CN(C(=O)c2cccs2)[C@@H]2COC[C@H]12,10.9
11,O=C([C@@H]1C[C@@H]2CCN(Cc3ccoc3)C[C@H]2O1)N1CCCC1,2.73
12,O=C(NCc1ccccn1)[C@]12COC[C@H]1CN(Cc1cccnc1)C2,11.1
13,Cn1nc2c(cc1=O)CN(Cc1nc(C(C)(C)C)no1)CC2,82.4
14,CC1Cc2cc(-c3cncn3CC(=O)NC(C)(C)C)ccc2N1C (stereo not given),31
15,COc1nccnc1-c1cc(NC2CCNCC2)nc2[nH]ccc12,55.3
16,c1ccc(CN2CC[C@@H]3O[C@H](COCc4ccncc4)CC[C@@H]32)nc1,10.9
17,CC(Nc1nc(-c2ccncc2)nc2c1CCNC2)c1ccccc1 (stereo not given),54.1
18,COc1ccc(CN2C[C@@H]3COC[C@H](N4CCN(C)CC4)[C@@H]3C2)cc1,1
19,O=C(N[C@@H]1CN(Cc2ccc3c(c2)OCO3)[C@@H]2CCCO[C@@H]21)C1CC1,7.55
20,c1coc(CN2C[C@H](OCC3CCOCC3)[C@H]3COC[C@H]32)c1,9.02
21,COCCN1C(=O)CO[C@H]2CN(Cc3cccc(OC)c3F)C[C@@H]21,8.25
22,CC1=C(C#N)C(=O)NC(=O)/C1=C\c1c(C)nn(-c2ccc(C)cc2)c1O,70.1
23,Cn1cc(NC(=O)N2CCCC2c2cccnc2)ccc1=O (stereo not given),100
24,CC(C)[C@H](NS(C)(=O)=O)C(=O)NCc1cc(-c2ccco2)nn1C,8.57
25,CC(Cn1cccn1)NC(=O)C1=Cc2ccccc2OC1 (stereo not given),16
26,O=C(c1ncccn1)N1C[C@@H]2COC[C@]2(COc2cccnc2)C1,17.3
27,CS(=O)(=O)N1C[C@@H]2CC[C@H](C1)N(C(=O)CCc1n[nH]c3c1CCCC3)C2,14.5

row,Compound,Percent Effect [%]
1,CCC(=O)Nc1ccc2c(c1)C1(CCOCC1)CN2CCOC,46
2,Cc1nnsc1CN1C[C@@H]2CC[C@H](C1)N(Cc1ccccc1)C2,8.33
3,COC(=O)[C@@H](NC(=O)c1coc(COc2cccc(F)c2)n1)C(C)C,6.58
4,CCCn1cc(NC(=O)c2ccncc2)ccc1=O,104
5,Cc1nc(COC[C@]23COC[C@H]2CN(Cc2ccoc2)C3)cs1,22.6
6,Cn1cccc1C(=O)N1CC[C@@H]2[C@@H]1CC(=O)N2CC1CCOCC1,19.3
7,CC(=O)N1CCCC1c1cccc(Cc2ccccc2F)n1 (stereo not given),0
8,c1cncc(NCCNC2CCSCC2)c1,8.57
9,NC(=O)CN1C(=O)CO[C@H]2CN(Cc3ccc(Cl)cc3)C[C@H]21,10.8
10,CN(C)c1ncc(-c2c(-c3ccccc3)ncn2C(CO)C(=O)O)cn1 (stereo not given),72.8
11,CCN1C(=O)C(C#N)=C(C)/C(=C/C2=Cc3ccccc3OC2)C1=O,86.8
12,Cc1cccc(Cl)c1NC(=O)Cn1cc(C(=O)O)ccc1=O,18.3
13,CN(C(=O)c1ccccn1)c1nnc(C2CCOC2)s1 (stereo not given),5.59
14,CNc1nc2c(s1)C(c1ccc(F)cc1Cl)CC(=O)N2 (stereo not given),7.5
15,COCCC(=O)N1CC[C@@H]2O[C@@H](C)C[C@H]2C1,15.3
16,c1cc(CN2CCCCC2)cc(NCc2cc[nH]n2)c1,15.8
17,Fc1ccc(F)c(CN2CCC(c3cc4ncccc4cn3)CC2)c1,35.2
18,Cn1cccc1C(=O)N[C@@H]1CN(Cc2cccs2)[C@@H]2COC[C@@H]21,5.71
19,O=C(CO)N1CCC(F)(F)C2(CCN(c3ccccc3)C2)C1 (stereo not given),23.1
20,CCN1C(=O)C[C@@H]2[C@@H]1CCN2S(=O)(=O)c1cccc(C)c1,0
21,O=C(c1cc(-c2ccco2)cs1)N1CCOCC1,25
22,CN1[C@@H](C(=O)NCC2CC2)C[C@H]2CN(Cc3cccc(C#N)c3)C[C@H]21,17.4
23,COc1cc(F)c(CN2CCN(CC(C)C)C(=O)C2C)cc1OC (stereo not given),10.8
24,COCCOCC(=O)N1C[C@@H]2CC[C@H](Oc3ccccc3)[C@@H]2C1,26.3
25,CCOC1CCN(C(=O)NCc2ccc(C(=O)N(C)C(C)C)cc2)CC1,16.7
26,NC(=O)[C@@H]1CN2CCN(C(=O)C3CC3)C[C@@H]2[C@H]1c1ccccc1,2.04
27,CC1(C)[C@H]2CC=C(CN3CCCn4nc(CNS(C)(=O)=O)cc4C3)[C@@H]1C2,10.6

row,Compound,Percent Effect [%]
1,Cc1cnc(N2CC[C@@]3(O)CCCC[C@H]3C2)nc1-c1ccnn1C,-3.33
2,Cc1nccn1CCCn1cncc1-c1ccc2c(c1)CCC(C)N2C (stereo not given),83.2
3,NCC1Cc2cc(Oc3cc(F)c(CN4CCCC4)c(F)c3)ccc2O1 (stereo not given),57.5
4,COCc1nc(CNc2cccc(-c3nc(C)c(C)o3)c2)cs1,0
5,Cc1c(CN2CCCCC2)c(O)n(CCCO)c(=O)c1C#N,45.4
6,CC(C)CS(=O)(=O)N1C[C@H]2C[C@H](C(=O)N3CCOCC3)[C@@H](C1)O2,1.89
7,CN(C)C(=O)CO[C@H]1CN(Cc2nccs2)[C@@H]2COC[C@H]12,9.91
8,CN(C)CCN1C(=O)C[C@@H]2[C@@H]1CCN2S(=O)(=O)c1ccccc1,13.6
9,Cn1cc(N2C(=O)CC[C@@H]3[C@H]2CCN3Cc2nccs2)cn1,9.72
10,CC(Nc1nc(-c2ccccc2)nc2c1CCNCC2)c1nccs1 (stereo not given),19.7
11,Cc1ccccc1CC(C)(C)NC(=O)c1cccc(OCC(N)=O)c1,50.6
12,O=C(c1cnccn1)N1C[C@@H]2OCC(=O)N(CC3CCCCC3)[C@@H]2C1,25
13,Cc1ccc(CN2C[C@@H]3C[C@H](C(=O)NCC4CC4)N(C)[C@@H]3C2)o1,10.1
14,Cc1n[nH]c(CN2CCN(Cc3ccccc3)[C@@H]3CS(=O)(=O)C[C@@H]32)n1,32
15,Cc1ccc(-c2nc(CN3CCc4cnc(C)nc4C3)no2)cc1,21.4
16,Cc1nc(-c2ccc(CC(=O)N3CCNC(=O)C3)cc2)cs1,-9.09
17,CS(=O)(=O)CC(=O)N1C[C@@H]2COC[C@]2(c2nnc(C3CC3)o2)C1,15.1
18,Cn1ccnc1CN1CCN(c2ncnc3ccsc23)CC1,11
19,Cc1cc(CN2CCc3nn(C)c(=O)cc3C2)no1,45.5
20,O=C(c1cscn1)N1CC[C@@H]2[C@@H]1CCN2CC1CCOC1 (stereo not given in full),13.2
21,O=C(c1ccccc1)N1CC[C@H]2C[C@@H](c3nnc(C4CC4)o3)O[C@@H]2C1,13.6
22,CCc1ncc2c(n1)CN(c1nnc(C)c(C)c1C#N)CC2,12
23,Cc1nnc(NCC(c2ccco2)N2CCCCC2)c(C#N)c1C (stereo not given),32.9
24,COCCN1CCO[C@@H]2CN(C(=O)COc3ccc(C)cc3)C[C@@H]2C1,10.3
